Bioassay records deposited in PubChem by several laboratories.
Most compounds without a hit are left out; they make up all but 1.7% or so of the library.
MIN6 prolif – inducers of MIN6 beta-cell proliferation, primary screen, ATP luminescence, uHTS; MIN6 cells proliferation, ATPlite luminescence, 48 h; cells starved in 0.2% serum; 100% = growth in 10% serum; proliferation, % at 10 µM; 0.29% of 330,000 active; AID 2380, 2010;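 active = compounds whose signal lies at least 3.5 SD above the mean of all wells on their plate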;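 note: 0% = DMSO-treated cells in low-serum medium and 100% = 10% serum control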
H9c2 TAG inh – inhibitors of triacylglycerol accumulation, primary screen, cell-based, uHTS, fluorescence, H9c2; 0.66% of 230,000 active; H9c2 cells, Nile Red lipid (TAG) fluorescence; cells loaded with 200 µM oleic acid; AID 651582, 2012; inhibition, % at 12.5 µM;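 active = pattern-corrected inhibition of lipid staining of at least 50% with the nuclear-stain viability signal not falling by more than 50%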;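 note: 0% = DMSO wells and 100% = triacsin C control wells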
CHT block – inhibitors of human choline transporter CHT | CHT-expressing cells, membrane potential dye, choline response; hits give low values | B-score at 10 µM | 0.86% of 310,000 active;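 active = B-score over 3 SD under the library average, and starting fluorescence ratio not unusually high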;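 note: choline stimulus applied at its EC90 after an EC20 pre-addition; B-score computed on integrated fluorescence ratio after choline addition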
Target sequence (Q9GZV3 whole entry, looked up): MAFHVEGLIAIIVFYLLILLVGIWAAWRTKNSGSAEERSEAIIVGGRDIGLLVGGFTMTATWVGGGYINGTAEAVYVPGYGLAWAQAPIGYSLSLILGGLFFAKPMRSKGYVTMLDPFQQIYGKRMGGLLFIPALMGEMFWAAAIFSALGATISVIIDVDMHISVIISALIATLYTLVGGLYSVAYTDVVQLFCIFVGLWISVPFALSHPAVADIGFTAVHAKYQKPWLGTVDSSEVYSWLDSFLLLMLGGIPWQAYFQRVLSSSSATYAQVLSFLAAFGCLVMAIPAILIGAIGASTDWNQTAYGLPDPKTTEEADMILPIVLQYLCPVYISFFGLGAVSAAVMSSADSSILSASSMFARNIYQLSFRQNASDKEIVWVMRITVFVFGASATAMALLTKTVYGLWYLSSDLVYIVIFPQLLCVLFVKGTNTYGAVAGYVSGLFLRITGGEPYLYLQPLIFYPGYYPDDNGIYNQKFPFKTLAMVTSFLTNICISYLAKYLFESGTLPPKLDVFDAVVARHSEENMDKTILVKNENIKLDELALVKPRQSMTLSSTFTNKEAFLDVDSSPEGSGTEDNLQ
CHT PAM – CHT positive allosteric modulators, primary screen, cell-based, membrane potential dye, choline EC20 | AID 488977, 2010 | CHT-expressing cells; hits give high values; LV-AA mutant CHT in HEK293 cells | B-score at 10 µM | 0.49% of 310,000 active;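 active = initial fluorescence not abnormally high and integrated response B-score, plate-corrected, over 3 SD above library mean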
* marks the source's active call; other numbers are inactive results; i = inactive; x = not tested or not shown.

SMILES | MIN6 prolif | H9c2 TAG inh | CHT block | CHT PAM
COc1cc(-c2nc(-c3ccc(NC(=O)c4ccc5c(c4)OCO5)cc3)no2)cc(OC)c1OC | -5 | 93* | i | i
Cc1ccc(N(CC(=O)NCC2CCCO2)S(=O)(=O)c2ccccc2)c(C)c1 (centres undefined) | -3 | x | i | i
CN(Cc1nc(-c2ccc(Cl)cc2)no1)C(=O)c1ccc2c(c1)OCO2 | -4 | 6 | i | i
CN(C)c1ccc(/C=C/c2ccc3c4ccccc4ccc3[n+]2-c2ccccc2)cc1 | x | 67* | x | x
CNc1ncc(C(=O)c2ccc(F)cc2)s1 | 10* | -9 | i | i
NC(CCCCc1ccccc1)c1cccc2ccccc12 (centres undefined) | -4 | x | i | 11*
CC1=CC(C)(C)Nc2ccc(OC(=O)CN3C(=O)c4ccccc4C3=O)cc21 | -3 | 52* | i | i
COc1ccc(COc2cc(-c3cccc(OC)c3)nc3ccc(NC(=O)c4ccc(OC)cc4)cc23)cc1 | -4 | 57* | i | i
CN1OC[C@@H]2CN[C@H](c3cccc(Oc4ccccc4)c3)C[C@@H]21 | x | 8 | x | x
COc1cc(/C=C/C(=O)O)cc(S(=O)(=O)NC2CC2)c1OC | 0 | x | i | i
COc1ccc(CC(=O)Nc2cc(F)ccc2F)cc1S(=O)(=O)N1CCOCC1 | x | -3 | x | x
CCc1ccc2c(c1)cc(CN(Cc1ccco1)C(C)=O)c1nnnn12 | 11* | 16 | i | i
Cc1ccc(S(=O)(=O)Cc2cc(F)c([N+](=O)[O-])cc2[N+](=O)[O-])cc1 | -4 | x | -6.4* | i
CC1CCCN(C(=O)c2ccc3c(c2NCCO)C(=O)c2ccccc2C3=O)C1 (centres undefined) | 1 | 90* | -5.4* | i
CCOC(=O)c1c(N)c2cc([N+](=O)[O-])ccc2n1C | -2 | -9 | i | i
CN(C1=C(N2CCCCC2)C(=O)c2ccccc2C1=O)c1ccccc1 | -4 | x | -5.8* | i
O=C(O)c1ccc(N/N=C/c2ccc(-c3ccccc3Cl)o2)cc1 | -2 | 68* | i | i
CCOC(=O)c1oc2ccccc2c1NC(=O)COc1ccc(F)cc1 | 9.7* | x | i | i
CCCCCc1cc(=O)oc2c(C(CCN3CCCC(C)C3)c3cc(OC)c(OC)c(OC)c3)c(OC)cc(OC)c12 (centres undefined) | -9 | 79 | i | i
CSc1nc(N)c2c3c(sc2n1)CN(C)CC3 | 1 | x | i | 7.7*
Cc1cc(C)c2c(c1)/C(=N/NC(=O)c1ccc(O)cc1)CCC2 | -1 | 6 | i | i
O=C(Nc1ccccc1)c1nc[nH]c1C(=O)NCCCCNC(=O)c1[nH]cnc1C(=O)Nc1ccccc1 | -5 | 21 | x | x
COc1ccc(-c2sc3cc4c(cc3c2C#CC2(N)CCCCC2)OCO4)cc1 | -7 | 59* | x | x
CCN1CCN(c2nc3c(c(=O)n(C)c(=O)n3C)n2CCSc2ncccn2)CC1 | 0 | -3 | -7.5* | i
CS(=O)(=O)NCCNc1cc(Cl)ccc1[N+](=O)[O-] | -2 | -8 | i | i
SMILES | MIN6 prolif | H9c2 TAG inh | CHT block | CHT PAM
Cc1cc(C)c2nc(SCC(=O)N3CC(=O)Nc4ccccc43)c(C#N)cc2c1 | -5 | 54* | i | i
CCC(C)(C)c1ccc(Oc2ccc(N)cc2)cc1 | x | 69* | x | x
O=C(CSc1ccccc1[N+](=O)[O-])NC1CCS(=O)(=O)C1 (centres undefined) | -3 | x | i | i
Cc1nn(-c2ccccc2)c(Cl)c1/C=N/NC(N)=O | -2 | 4 | i | i
CCN(CC)c1ccc(-c2nn3c(-c4n[nH]c5c4CCC5)nnc3s2)cc1 | -4 | 57* | i | i
COc1ccccc1CN1C(=O)[C@@H]2C(CC(N)=O)NC3(C(=O)Nc4c3ccc(Cl)c4C)[C@@H]2C1=O (some centres undefined) | 2 | 11 | i | i
CCOC(=O)C1CCN(c2nc(-c3ccccc3)nc3c2oc2ccccc23)CC1 | -3 | 4 | i | i
C/C(=N\NC(=O)c1ccc(Br)cc1)C1C(=O)c2ccccc2C1=O | -5 | x | -6.9* | i
O=C1C=C(c2ccc(Oc3ccccc3)cc2)C[C@@H](c2ccc3c(c2)OCO3)C1 | -5 | -9 | x | x
Cc1ccc([N+](=O)[O-])cc1NC(=O)c1cccs1 | 2 | -1 | i | i
CC(CCc1ccccc1)NCc1cccc2ccccc12 (centres undefined) | -4 | -3 | i | i
Cc1ccc(/C=C2/SC(=S)N(c3ccc(S(=O)(=O)Nc4nccs4)cc3)C2=O)cc1 | -4 | 2 | i | i
CCOC(=O)c1c(NC(C)=O)sc(/C(C)=N/Nc2ccc(C(=O)O)cc2)c1C | -4 | x | i | i
CCOCCCNC(=O)c1ccc(-n2c(=S)[nH]c3ccccc3c2=O)cc1 | -1 | 13 | i | i
O=C(c1ccccc1)c1cnc(Nc2ccc(Cl)c(Cl)c2)s1 | -1 | x | i | i
Nc1c(C(=O)Nc2ccccc2)sc2nc(-c3cccnc3)ccc12 | -6 | x | -4.9* | i
CCC(C)(C)C1CCc2c(sc(NC(=O)c3ccccc3C(=O)O)c2C#N)C1 (centres undefined) | -4 | 10 | -7.7* | i
CC(C)(C)c1ccc(C(=O)N2CCC2(C)C(=O)NCc2ccc3c(c2)OCO3)cc1 (centres undefined) | x | -8 | x | x
CCOC(=O)c1ccc([N+](=O)[O-])c(CS(=O)(=O)c2ccc(Cl)cc2)c1 | 3 | x | i | i
O=c1ccn(Cc2ccccc2)c2ccccc12 | -2 | -3 | i | i
COc1ccc(/C=N/NC(=O)COc2ccccc2-c2ccccc2)cc1 | -3 | 59* | i | i
O=C(Nc1nc2nccc(-c3ccccc3)n2n1)c1ccccc1 | -2 | 5 | i | i
CC(=C/c1ccccc1)/C=N/n1c(-c2ccncc2)n[nH]c1=S | 15* | 3 | i | i
CCN(CC)c1nc2ccccc2c(N)c1-c1ccccc1 | -3 | 2 | i | i
Cc1ccc(S(=O)(=O)c2cc3ccccc3oc2=Nc2ccc3c(c2)OCCO3)cc1 | 0.0* | x | i | i
CCOc1c(OC(C)=O)ccc(/C=C2\N=C(SCC)SC2=O)c1[N+](=O)[O-] | -4 | -10 | -5.8* | i
CN(C)CCNc1ccc2ncn3c4ccc(O)cc4c(=O)c1c23 | x | 75* | x | x
Oc1[nH]c2ccccc2c1N=Nc1nc2ccccc2s1 | -5 | x | i | i
CCOc1ccc(N(CC(=O)NCc2ccc(F)cc2)C(=O)CCC(=O)Nc2nccs2)cc1 | 0 | x | i | i
